This is an account of results in PubChem BioAssay.

Structures are written as SMILES. Active and inactive are the calls of the source.

Assay [1] is described as follows: optical density shifts of acrAB sulA E. coli – strain DRC41, OD650, 48 h, E. coli filamentation inducer project, primary screen (AID 1152).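 Further: E. coli MC1000 strain DRC41 lacking acrAB efflux pump and sulA.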 The note with it: higher = more signal, called active from +8 up or from −8 down.
Assay [2] in a line: probe aLefty1 binding on compound microarray – biochemical, small-molecule microarray, 635/667 nm fluorescence, primary screen (AID 1153).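 Further: score merges spot fluorescence with signal-to-noise ratio from the scanned slide images.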 The settings on record: higher = more signal.
The nature of assay [3]: plasmodial surface anion channel blockers, osmotic lysis – cell-based, P. falciparum Indochina, OD700, 1 h, primary screen (AID 1154). The note with it: P. falciparum Indochina infected RBC osmotic lysis, higher = more signal, called active from +8 up or from −8 down.
The nature of assay [4]: plasmodial surface anion channel blockers, osmotic lysis – cell-based, P. falciparum Indochina, OD700, 2 h, primary screen (AID 1155).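 Further: lysis reports solute entry through the parasite surface anion channel PSAC.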 The settings on record: P. falciparum Indochina infected erythrocytes, higher = more signal, called active from +8 up or from −8 down.
The nature of assay [5]: changes in parasitized red cell lysis, either direction – P. falciparum Indochina, OD700, 3 h, PSAC antagonist project, primary screen (AID 1156). The note with it: P. falciparum-infected erythrocytes, osmotic lysis, higher = more signal, called active from +8 up or from −8 down.
Assay [6] is described as follows: plasmodial surface anion channel blockers, osmotic lysis – cell-based, P. falciparum Indochina, OD700, 18 h, primary screen (AID 1157). The settings on record: P. falciparum Indochina infected erythrocytes, osmotic lysis OD700, 18 h; higher = more signal, called active from +8 up or from −8 down.
Assay [7] in a line: S6 kinase pathway phospho-S6 level changes – cell-based, A549, cytoblot, luminescence, serum-stimulated, primary screen (AID 1158).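 Further: serum-stimulated A549 lung adenocarcinoma cells; signal is phosphorylated S6 detected by cytoblot immunostaining with HRP secondary.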 The settings on record: 5 h, higher = more signal.
Assay [8] addresses NADPH oxidase 2 (Homo sapiens) (UniProt P04839). In words: compounds shifting NOX2 Amplex Red fluorescence – cell-based, HEK293-NOX2, PMA-stimulated, NOX inhibitor project, primary screen (AID 1159). Further: test concentration not given here. The settings on record: 45 min, higher = more signal, called active from +8 up or from −8 down.
The target in assay [9] is NADPH oxidase 4 (Homo sapiens) (UniProt Q9NPH5). In words: compounds shifting NOX4 Amplex Red fluorescence – cell-based, HEK293-NOX4, tetracycline-induced, NOX inhibitor project, primary screen (AID 1160). The note with it: HEK293-NOX4, Amplex Red H2O2 fluorescence, 45 min; higher = more signal, called active from +8 up or from −8 down.
Assay [10] deals with NADPH oxidase 5 (Homo sapiens) (UniProt Q96PH1). In words: compounds shifting NOX5 Amplex Red fluorescence – cell-based, HEK293-NOX5, NOX inhibitor project, primary screen (AID 1161). The settings on record: HEK293-NOX5, ionomycin, 45 min, higher = more signal.
The nature of assay [11]: compound effects on lung adenocarcinoma cell viability – A549, calcein-AM fluorescence, 48 h, basal, profiling panel (AID 1162). Further: test concentration not given here. The note with it: higher = more signal.
The nature of assay [12]: compound effects on differentiated 3T3-L1 adipocyte viability – cell-based, 3T3-L1 adipocytes, calcein-AM fluorescence, 48 h, basal, profiling panel (AID 1163). Further: test concentration not given here. The note with it: 3T3-L1 adipocytes viability, higher = more signal.
A short description of assay [13]: compound effects on hepatocellular carcinoma cell viability – HepG2, calcein-AM fluorescence, 48 h, basal, profiling panel (AID 1164). Further: test concentration not given here. The settings on record: higher = more signal.
Assay [14] is described as follows: compound effects on multiple myeloma cell viability – MM1S, calcein-AM fluorescence, 48 h, basal, profiling panel (AID 1165).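 Further: viability of MM1S multiple myeloma cells under basal unstimulated conditions; test concentration not given here.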 The note with it: higher = more signal.
Assay [15] can be described thus: calcein-AM signal in unstimulated myeloma cells – cell-based, calcein-AM fluorescence, 48 h, PK04 Diversity Set, profiling panel (AID 1166).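 Further: cells grown under basal conditions without added stimulus; test concentration not given here.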 The settings on record: RPMI8226 myeloma viability, higher = more signal.
Assay [16] in a line: JC-1 mitochondrial signal, unstimulated HepG2 cells – cell-based, JC-1 fluorescence, 24 h, 100 nL compound, profiling panel (AID 1167). Further: test concentration not given here. The settings on record: HepG2 mitochondrial potential, higher = more signal.
A short description of assay [17]: JC-1 mitochondrial signal, unstimulated adipocytes – cell-based, JC-1 fluorescence, 3T3-L1 adipocytes, 24 h, 100 nL compound, profiling panel (AID 1168). Further: test concentration not given here. The note with it: JC-1 mitochondrial fluorescence, higher = more signal, called active from +8 up or from −8 down.
Assay [18] is described as follows: JC-1 mitochondrial signal, unstimulated myeloma cells – cell-based, JC-1 fluorescence, RPMI8226, 24 h, 100 nL compound, profiling panel (AID 1169). Further: test concentration not given here. The settings on record: JC-1 mitochondrial potential fluorescence, higher = more signal.
Assay [19] in a line: JC-1 mitochondrial signal, unstimulated MM1S myeloma – cell-based, JC-1 fluorescence, 24 h, 100 nL compound, profiling panel (AID 1170). Further: test concentration not given here. The note with it: MM1S mitochondrial potential, higher = more signal.
Assay [20] in a line: resazurin metabolic signal in A549 cells – cell-based, resazurin fluorescence, 24 h, PK04 Diversity Set, profiling panel (AID 1171). Further: test concentration not given here. The settings on record: A549 viability, higher = more signal, called active from +8 up or from −8 down. (In general: Alamar Blue is a resazurin reagent that responds to reducing activity.)

NADPH oxidase 5 (Homo sapiens), sequence (Q96PH1 whole entry, looked up): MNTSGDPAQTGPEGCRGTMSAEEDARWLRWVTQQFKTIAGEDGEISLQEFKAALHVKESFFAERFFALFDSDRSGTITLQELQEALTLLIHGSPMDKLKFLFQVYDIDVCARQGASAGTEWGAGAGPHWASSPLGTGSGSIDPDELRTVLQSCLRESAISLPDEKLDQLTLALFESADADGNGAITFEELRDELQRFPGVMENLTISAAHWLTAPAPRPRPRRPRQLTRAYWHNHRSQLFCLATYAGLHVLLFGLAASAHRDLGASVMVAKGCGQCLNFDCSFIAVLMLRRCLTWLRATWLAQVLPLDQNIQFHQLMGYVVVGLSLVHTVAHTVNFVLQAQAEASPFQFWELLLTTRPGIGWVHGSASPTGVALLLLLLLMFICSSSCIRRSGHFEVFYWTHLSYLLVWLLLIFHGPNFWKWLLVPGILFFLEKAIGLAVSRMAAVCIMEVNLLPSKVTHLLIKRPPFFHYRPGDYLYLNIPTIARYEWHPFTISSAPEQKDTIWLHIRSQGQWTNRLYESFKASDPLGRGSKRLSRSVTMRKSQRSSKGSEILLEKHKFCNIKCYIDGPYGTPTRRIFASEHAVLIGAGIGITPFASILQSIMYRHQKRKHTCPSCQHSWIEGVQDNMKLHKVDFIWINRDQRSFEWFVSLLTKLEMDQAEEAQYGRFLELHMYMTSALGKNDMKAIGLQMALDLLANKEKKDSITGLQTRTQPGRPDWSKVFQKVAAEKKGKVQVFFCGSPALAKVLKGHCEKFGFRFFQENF
NADPH oxidase 4 (Homo sapiens), sequence (Q9NPH5 whole entry, looked up): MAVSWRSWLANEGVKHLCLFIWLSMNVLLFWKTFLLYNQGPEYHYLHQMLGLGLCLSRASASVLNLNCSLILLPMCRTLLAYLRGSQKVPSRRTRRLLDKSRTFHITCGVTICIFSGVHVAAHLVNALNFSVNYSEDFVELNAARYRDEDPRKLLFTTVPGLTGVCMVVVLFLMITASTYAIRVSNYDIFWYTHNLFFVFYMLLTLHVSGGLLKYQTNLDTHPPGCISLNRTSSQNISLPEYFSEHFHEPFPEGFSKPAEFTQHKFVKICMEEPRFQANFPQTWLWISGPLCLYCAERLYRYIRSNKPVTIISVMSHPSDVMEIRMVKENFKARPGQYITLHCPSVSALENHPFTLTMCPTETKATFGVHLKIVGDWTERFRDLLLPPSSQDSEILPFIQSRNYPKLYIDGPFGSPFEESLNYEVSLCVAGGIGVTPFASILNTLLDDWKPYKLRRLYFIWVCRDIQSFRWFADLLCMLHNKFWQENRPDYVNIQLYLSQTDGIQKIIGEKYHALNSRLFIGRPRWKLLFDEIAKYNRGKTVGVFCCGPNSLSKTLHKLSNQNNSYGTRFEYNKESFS
NADPH oxidase 2 (Homo sapiens), sequence (P04839 whole entry, looked up): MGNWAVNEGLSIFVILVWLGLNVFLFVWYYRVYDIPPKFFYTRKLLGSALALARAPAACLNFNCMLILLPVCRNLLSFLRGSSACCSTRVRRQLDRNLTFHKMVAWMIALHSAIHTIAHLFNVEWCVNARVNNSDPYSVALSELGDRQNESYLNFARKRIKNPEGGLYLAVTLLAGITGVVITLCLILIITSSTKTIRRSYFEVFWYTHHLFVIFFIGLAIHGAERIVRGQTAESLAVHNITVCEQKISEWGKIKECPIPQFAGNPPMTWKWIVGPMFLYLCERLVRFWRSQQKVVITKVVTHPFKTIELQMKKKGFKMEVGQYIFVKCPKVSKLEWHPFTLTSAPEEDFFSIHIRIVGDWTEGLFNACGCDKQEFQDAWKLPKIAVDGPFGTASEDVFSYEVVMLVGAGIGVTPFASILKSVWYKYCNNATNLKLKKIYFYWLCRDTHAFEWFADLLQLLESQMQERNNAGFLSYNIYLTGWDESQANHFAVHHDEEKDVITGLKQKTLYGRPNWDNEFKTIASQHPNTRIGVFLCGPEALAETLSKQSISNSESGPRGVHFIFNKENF

Take `O=C1[C@H]2[C@H]3[C@H](O)[C@H](O)CC(=NOCc4ccccc4)[C@@H]3CC[C@H]2C(=O)N1C[C@@H]1CCCO1`: the z-score is 0.516 (inactive) in assay [1]; -0.132 (inactive) in [3]; 0.141 (inactive) in assay [4]; -0.335 (inactive) in [5]; 0.305 (inactive) in [6]; -0.0701 in assay [7]. For the same molecule, the z-score is 0.434 (inactive) in [8]; 0.531 (inactive) in assay [9]; 0.102 in assay [10]; -0.0287 in assay [11]; -0.444 in [12]; -0.581 in [13]. Besides, the z-score in assay [14] was 0.229; in assay [15], -0.812; in assay [16], -1.01; in [17], 0.577 (inactive); in assay [18] it was -0.944; in [19] it was -0.28. Moreover, the z-score in [20] is 0.232 (inactive). Also, the composite z-score in [2] is -0.28.

Consider `Cc1cc2c(nc1C)CCCN2CC(O)CN1CCCc2nc(C)c(C)cc21`, for which the z-score in assay [1] is -0.171 (inactive); in assay [3] it was -0.274 (inactive); in [4], 0.185 (inactive); in [5], 0.249 (inactive); in [6], -0.0697 (inactive); in assay [7], -0.669. Moreover, the z-score was 0.803 (inactive) in assay [8]; 0.628 (inactive) in assay [9]; -0.575 in [10]; -0.254 in assay [11]; -0.0412 in assay [12]; -0.949 in assay [13]. Moreover, the z-score in assay [14] is -0.0227; in assay [15] it was 0.391; in assay [16], 0.00162; in assay [17], -0.414 (inactive); in assay [18] it was -0.108; in assay [19], 0.382. Further, in [20], the z-score was 0.189 (inactive). The molecule also had a composite z-score in assay [2] of 0.547.

On to `CC(C)CON=C1C[C@@H](O)[C@@H](O)[C@@H]2[C@@H]3C(=O)N(c4ccc(F)cc4F)C(=O)[C@@H]3CC[C@H]12`, for which the z-score is -0.619 (inactive) in assay [1]; 1.17 (inactive) in [3]; -0.996 (inactive) in [4]; 0.12 (inactive) in assay [5]; -1.09 (inactive) in assay [6]; -0.0969 in assay [7]. The z-score in [8] is -1.13 (inactive); in assay [9] it was 0.632 (inactive); in [10], 0.178; in assay [11], 0.0042; in assay [12], -0.934; in [13], -0.222. Moreover, the z-score in [14] was 0.597; in assay [15] it was -0.567; in assay [16] it was 0.861; in assay [17] it was -0.131 (inactive); in [18] it was 0.541; in assay [19], -1. Also, the z-score in assay [20] is 0.495 (inactive). For the same molecule, the composite z-score in assay [2] was determined as 0.144.

`COC(=O)C1=C(C)N(Cc2ccccc2)[C@]23O[C@](C(=O)OC)(C(=O)N2[C@@H]1c1ccccc1)C(C(=O)OC)=C3C(=O)OC`: the z-score in assay [1] was 0.214 (inactive); in [3], 2.05 (inactive); in assay [4], -0.468 (inactive); in [5], 0.323 (inactive); in assay [6], -1.52 (inactive); in assay [7], 2.22. Besides, the z-score in assay [8] is 0.826 (inactive); in [9], 0.109 (inactive); in assay [10], 2.03; in assay [11], -0.321; in assay [12], 1.48; in [13] it was 0.0331. The z-score is -1.45 in [14]; -3.2 in assay [15]; 0.483 in assay [16]; 0.725 (inactive) in assay [17]; -0.256 in assay [18]; -0.239 in [19]. Also, the z-score in [20] is -0.645 (inactive). Also, the composite z-score in [2] is 0.0774.

As to `Cc1ccc(S(=O)(=O)NC(CCc2ccccc2)CC(=O)C(C)(C)C)cc1` (stereo not given), the z-score in assay [1] was -0.286 (inactive); in assay [3] it was 0.603 (inactive); in assay [4] it was 0.0974 (inactive); in [5], -0.573 (inactive); in assay [6] it was 0.124 (inactive); in [7], -0.566. For the same molecule, the z-score is -1.18 (inactive) in assay [8]; 0.0624 (inactive) in assay [9]; -0.868 in assay [10]; 0.0378 in assay [11]; -0.795 in assay [12]; -0.869 in assay [13]. Also, the z-score in [14] is 0.0642; in assay [15], -0.156; in [16], -0.696; in assay [17], -0.255 (inactive); in assay [18], -0.201; in assay [19] it was -0.236. In addition, in [20], the z-score is 1.34 (inactive). In assay [2], this molecule displayed a composite z-score of -0.125.

Turning to `CCOC(=O)NN=C1C[C@@H](O)[C@@H](O)[C@@H]2[C@@H]3C(=O)N(Cc4ccccc4)C(=O)[C@@H]3CC[C@H]12`, the z-score is -0.356 (inactive) in [1]; 1.39 (inactive) in assay [3]; -0.673 (inactive) in assay [4]; -0.0654 (inactive) in assay [5]; -1.36 (inactive) in assay [6]; 0.577 in assay [7]. Moreover, the z-score was 1.15 (inactive) in assay [8]; 0.547 (inactive) in assay [9]; 0.0313 in assay [10]; 0.29 in assay [11]; 0.114 in assay [12]; -1.05 in assay [13]. Moreover, the z-score in assay [14] is 0.976; in assay [15], -2; in assay [16], 0.366; in [17] it was 0.42 (inactive); in assay [18] it was 0.334; in assay [19] it was -0.68. For the same molecule, in assay [20], the z-score was 0.939 (inactive). The composite z-score in assay [2] is -0.332.

Take `O=C1[C@H]2[C@H]3[C@H](O)[C@H](O)CC(=NOCc4ccccc4)[C@H]3CC[C@H]2C(=O)N1Cc1ccc2c(c1)OCO2`: the z-score is -1.06 (inactive) in assay [1]; 19.4 (active) in assay [3]; 2.12 (inactive) in [4]; 0.686 (inactive) in assay [5]; 0.599 (inactive) in assay [6]; -0.702 in [7]. Further, the z-score is 0.414 (inactive) in assay [8]; -0.0657 (inactive) in assay [9]; -2.61 in [10]; 0.446 in [11]; 0.717 in assay [12]; -1.25 in [13]. Also, the z-score in [14] is 0.424; in [15], -1.69; in assay [16], 0.701; in [17] it was -0.802 (inactive); in assay [18], 0.0189; in [19] it was 0.349. For the same molecule, the z-score in assay [20] was 0.392 (inactive). The composite z-score in assay [2] was -0.147.

On to `COC(=O)CC=C[C@@H](C)[C@@H](C=NOC[C@H]1O[C@H](c2ccccc2)C=C[C@@H]1Oc1ccc(OC)cc1)NS(=O)(=O)c1ccc(C)cc1`, for which the z-score is -0.272 (inactive) in [1]; 4.79 (inactive) in assay [3]; 1.56 (inactive) in [4]; 0.949 (inactive) in assay [5]; 0.857 (inactive) in [6]; 0.0859 in [7]. The z-score was -0.273 (inactive) in [8]; 0.0179 (inactive) in assay [9]; -0.523 in assay [10]; -1.31 in assay [11]; -0.486 in [12]; -0.43 in assay [13]. Further, the z-score in assay [14] was -1.7; in [15], -1.2; in assay [16], 0.0495; in [17] it was -1.06 (inactive); in assay [18] it was 0.689; in assay [19] it was -0.077. In addition, the z-score in [20] was -0.374 (inactive). In assay [2], this molecule had a composite z-score of -0.147.
